# Measurements taken from PubChem BioAssay AID1662 (Broad Institute, 2009).
# The campaign covered roughly 300,000 compounds. About 4,000 (1.3%) were called active.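 Rule for the calls: active = mean replicate score, as percent of positive control median, at least 50; inconclusive = mean below 50 but one replicate at or above 50; inactive = mean and every replicate below 50.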 For the sample, actives were picked, then their nearest neighbours and some compounds at random.
# Experiment: S. pyogenes SKKanGAS growth inhibitors in kanamycin, primary screen, streptokinase expression inhibitor project, SKKanGAS strain, BacTiter-Glo luminescence (AID 1662);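 note: strain carries kanamycin resistance gene driven by streptokinase promoter and grows in 40 µg/ml kanamycin; loss of luminescence reflects streptokinase promoter inhibition or plain growth inhibition; 0% = median of DMSO wells and 100% = positive control at its reference dose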
# Settings: 6 h, at 7.5 µM, stronger effect = higher value
row,Structure (SMILES),inhibition
1,COc1cccc2sc(Nc3nc(C)c(C(C)=O)s3)nc12,53.7% (active)
2,COc1cc2ccccc2cc1C(=O)Nc1ccncc1,-4.59% (inactive)
3,O=C(Nc1ccc(Cl)cn1)Nc1cccs1,-3.53% (inactive)
4,Cc1nc(NC(=O)c2cccc(Cl)c2)sc1-c1csc(Nc2cccc(Cl)c2)n1,25.6% (inactive)
5,Cc1ccc(CNCc2ccc3c(c2)OCO3)c(C)c1,0.677% (inactive)
6,COc1cc(OC)c(OC)cc1CN1CCN(C(=O)c2cccc3ccccc23)CC1,-1.09% (inactive)
7,O=C(CN(CC1CCCO1)C(=O)CNS(=O)(=O)c1ccc(Cl)cc1)NCc1ccccc1 (centres undefined),-3.12% (inactive)
8,CC(C)c1nc2cc(C(=O)NC(C)c3cnn(C)c3)ccc2o1 (centres undefined),-0.746% (inactive)
9,C/C(CC(C)C)=N\Oc1nc(C)cc(C)n1,-4.06% (inactive)
10,COCc1c(C(=O)OCc2c(C)noc2C)oc2ccccc12,2.6% (inactive)
11,COc1ccc(-c2oc3ncnc(NCCCO)c3c2-c2ccc(OC)cc2)cc1,33.4% (inactive)
12,CCOc1ccc(C(=O)Nc2cc(Cl)ccc2-n2cncn2)cc1OC,-2.54% (inactive)
13,Cc1ccc(NC(=O)c2nc[nH]c2C(=O)N[C@@H](CCCCNC(=O)OC(C)(C)C)C(=O)OC(C)(C)C)cc1,76.8% (active)
14,CN(C)Cc1ccc(F)cc1Sc1cc(Cl)ccc1Cl,-3.54% (inactive)
15,CCOC(=O)c1ccc(-c2ccc(C(=O)Nc3cccnc3)o2)cc1,3.97% (inactive)
16,Cc1cccc(N(CC(=O)N=Nc2c(O)[nH]c3ccccc23)S(C)(=O)=O)c1C,15.7% (inactive)
17,COc1ccc(-n2cc(-c3ccccc3)c3c(=S)nc[nH]c32)cc1,54.1% (active)
18,CS(=O)(=O)c1ccc2nnn(OCC(=O)Nc3cccc(C#N)c3)c2c1,-3.98% (inactive)
19,COC(=O)c1ccc(C(=O)OC)c(NC(=S)N2CCN(c3cc(Cl)ccc3C)CC2)c1,14.5% (inactive)
20,CCCn1c(C2CCCN2c2nc(-c3ccc(C)cc3)cs2)nc2cc(Cl)c(N3CCCCC3)cc21 (centres undefined),9.01% (inactive)
21,COc1ccccc1OCCNc1cc(N2CCOCC2)ccc1[N+](=O)[O-],-5.71% (inactive)
22,CC(C)(C)n1nnc(CCc2nnn(C(C)(C)C)n2)n1,-4.02% (inactive)
23,COC(=O)CNC(c1ccccc1Cl)c1cc(Br)ccc1NC(=O)CCN1CCOCC1 (centres undefined),-3.8% (inactive)
24,COC(=O)C1=C(C)NC2=C(C(=O)c3ccccc32)C1c1ccc(-c2ccc(C(=O)O)cc2)o1 (centres undefined),60.6% (active)
